The results in this text go back to PubChem BioAssay (EPA / NIEHS).

Active and inactive are the calls of the source. The calls were made as follows: active = hit-call score of the fitted dose curve at least 0.9, where 1 is the maximum; inactive = score below 0.9.

A short description of this experiment: CEETOX_H295R_MTT_cell_viability: Viability Assessment in the CeeTox HT-H295R MTT Assay (AID 2283718).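 As to AC50: curve fitted both ways so AC50 may mark viability loss or gain.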 As for the experimental part:
CEETOX_H295R is a cell-based, multiplexed-readout assay that uses H295R, a human adrenal gland cell line, with measurements taken at 48 hours after chemical dosing in a 96-well plate.CEETOX_H295R_MTT_cell_viability is one of 23 assay component(s) measured or calculated from the CEETOX_H295R assay. It is designed to make measurements of cell number, a form of viability reporter, as detected with […] signals by MTT cytotoxicity assay technology.The assay component endpoint CEETOX_H295R_MTT_cell_viability was analyzed with bidirectional fitting relation to DMSO as the negative control and baseline of activity. Using a type of viability reporter in the MTT cytotoxicity assay, gain or loss-of-signal activity can be used to monitor cellular processes to understand changes in proliferation. To generalize the intended target to other relatable targets, this assay endpoint is annotated to cell cycle, where the subfamily is proliferation.
Cell culture and media preparation procedures were conducted in accordance with OECD Test No. 456 guidelines, with minor modifications. H295R cells (ATCC CRL-2128) were expanded for 5 passages and frozen in batches in liquid nitrogen. Prior to the steroidogenesis assay, H295R cells were thawed and passed at least 4 times. The maximum passage was 10. Cells were maintained in a 1:1 mixture of DMEM/F12 supplemented with 5ml/L ITS+ Premix (BD Bioscience) and 12.5 ml/L Nu-Serum (BD Bioscience). After seeding cells into 96-well plates at 50-60% confluency, cells were allowed to adhere overnight. Prior to chemical testing, culture medium was replaced with 175 uL medium containing 10 uM forskolin to stimulate steroidogenesis for 48 hours. Following prestimulation, forskolin medium was replaced with medium containing test chemical solubilized in DMSO (ensuring a final concentration of 0.1% DMSO). Test chemicals were incubated for 48 hours, then the medium was removed and split into 2 vials containing approximately 75uL each, and stored at -80 C prior to hormone analysis. For steroid quantification, media samples were shipped to OpAns, LLC (Durham, NC) on dry ice, and samples were thawed to room temperature prior to liquid-liquid extraction. Steroid hormones were extracted from media samples using methyl tertbutyl ether (MTBE). An extra derivatization with dansyl chloride was included for estrogen (estrone and estradiol) detection only. Steroid hormones were separated by HPLC, eluted using a reverse phase C18 gradient with electrospray positive ionization, followed by quantification by tandem mass spectrometry (MS/MS). Data were acquired on a MassHunter Workstation Acquisition version B03.01 (Agilent Technologies, Inc.) and processed using MassHunter Quantitative Analysis for QQQ. Accuracy was determined for each hormone analyte from 3 standards to determine upper and lower limits of quantification (ULOQ and LLOQ, respectively) using a 7-point standard curve. Precision and accuracy of the extraction and quantification methods were calculated as the percent relative standard deviation (%RSD) of the spiked standards and percent spiked standard recovered, respectively. The goal was to achieve 100% accuracy (i.e., recover all spiked-in standard at quantification with minimal loss during run time) and good precision (i.e., have %RSD <15% to ensure reproducibility). Test medium was removed following chemical exposure, and cell viability was evaluated in the same wells by MTT. MTT procedures were as follows: after removal of test medium, 500 uL of 0.5 mg/ml of 3-[4,5-dimethylthiazol-2-y]2,5-diphenyltetrazoliumbromide solution was added to the cells. Following a 4-hour incubation at 37 C and 5% CO2 to allow formazan-crystal formation, the MTT solution was removed and blue formazan salt crystals were solubilized using 500uL anhydrous isopropanol with shaking for 20 minutes. Absorbance was read at 570 and 650nm using a Packard Fusion microplate reader. […]
Take `COc1ccc(N=Nc2cc(C)c(N=Nc3ccc(S(=O)(=O)O)cc3)cc2OC)cc1`: the compound was classed as inactive.

On to `Nc1ccc(N)c2c1C(=O)c1ccccc1C2=O`, for which the outcome was inactive.

Turning to `COc1ccc(CCN2CCC(Nc3nc4ccccc4n3Cc3ccc(F)cc3)CC2)cc1`, the compound was classed as inactive.

In the case of `Cc1cc(=O)oc2cc(N(C)C)ccc12`, the result was inactive.

Turning to `BrCc1cccc(Oc2ccccc2)c1`, the compound was classed as inactive.

Turning to `CC1(C)C(=O)N(Cl)C(=O)N1Br`, the outcome was inactive.

As for `CC(CN=Cc1ccccc1O)N=Cc1ccccc1O` (stereo unspecified), the AC50 (as a rule, the concentration giving half of the maximal activity seen) was 2570 nM (active).

On to `OCc1cccc(Oc2ccccc2)c1`, for which the outcome was inactive.

For `CC=Cc1ccc(OCC)c(O)c1`, the compound was classed as inactive.

For `COCCc1ccc(OCC(O)CNC(C)C)cc1` (stereo unspecified), the outcome was inactive.

As to `CCCCCCCCN1CCCC1=O`, the AC50 was 882 nM (active).

In the case of `O=C(Nc1ccc2c(O)c(N=Nc3ccc(N=Nc4ccc(S(=O)(=O)O)cc4)cc3)c(S(=O)(=O)O)cc2c1)c1ccccc1`, the compound was classed as inactive.

Take `CCc1cc(C(C)(C)C)c(O)c(C(C)(C)C)c1`: the call was inactive.

Turning to `CC=Cc1ccc(OC)c(OC)c1`, the compound was classed as inactive.

As for `CCC(C)c1cc([N+](=O)[O-])cc([N+](=O)[O-])c1OC(=O)OC(C)C` (stereo unspecified), the compound was classed as inactive.

For the compound `C=C[Si]1(C)O[Si](C)(C=C)O[Si](C)(C=C)O[Si](C)(C=C)O1` (stereo unspecified), the compound was classed as inactive.

For the compound `CC(C)(C)CC(C)(C)c1ccc(OCCOCC[N+](C)(C)Cc2ccccc2)cc1`, the compound was called inactive.

Regarding `COc1ccc(OC)c(N=Nc2c(O)ccc3ccccc23)c1`, the compound was called inactive.

On to `C=C1CC[C@H](O)C/C1=C/C=C1\CCC[C@]2(C)[C@@H]([C@H](C)/C=C/[C@H](C)C(C)C)CC[C@@H]12`, for which the AC50 is 83400 nM (active).

As to `CCOC(=O)[C@@H](C)Oc1ccc(Oc2nc3ccc(Cl)cc3o2)cc1`, the result was inactive.

As for `CC(C)Nc1nc(N)nc(Cl)n1`, the call was inactive.
